Read-out in test [1]: urokinase plasminogen activator (uPA), PLAU (gene 5328)
The experiment in a line: BSK_KF3CT_uPA: BioMAP Diversity Plus: KF3CT Assay for urokinase plasminogen activator (uPA) Biomarker Activity (AID 2283075). The following applies: primary human keratinocytes with fibroblasts; actives raise or lower the signal. The gist of the method: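 Values derive from bidirectional fitting against DMSO controls. Keratinocyte/foreskin fibroblast co-cultures received chemical; 24 h later uPA was detected by ELISA, with SRB total-protein staining in parallel wells for overt cytotoxicity.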

Read-out in test [2]: CD40, CD40 (gene 958)
As to the kind of experiment: BSK_LPS_CD40: BioMAP Diversity Plus: LPS Assay for CD40 Biomarker Activity (AID 2283076). The settings on record: primary human HUVEC with PBMC; actives raise or lower the signal. Summed up: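 HUVEC plus PBMC co-culture stimulated with LPS; CD40 quantified by ELISA 24 h after compound dosing. Fitting was bidirectional relative to DMSO. SRB staining of parallel cultures flagged overt cytotoxicity.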

Read-out in test [3]: E-selectin (Homo sapiens) (UniProt P16581)
As to the kind of experiment: BSK_LPS_Eselectin: BioMAP Diversity Plus: LPS Assay for Eselectin Biomarker Activity (AID 2283077). The settings on record: primary human HUVEC with PBMC; actives raise or lower the signal. Summed up:
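Human umbilical vein endothelial cells co-cultured with PBMC under LPS stimulation; cell-surface E-selectin measured by ELISA 24 h after dosing. Change in either direction versus DMSO, with SRB total-protein staining in parallel cultures for cytotoxicity.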

The nature of test [4]: BSK_LPS_SRB: Viability Assessment in the BioMAP Diversity Plus: LPS Assay (AID 2283079).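 Further: total protein by sulforhodamine B absorbance as a cytotoxicity measure; measured one day after compound addition; fitted in both directions against DMSO so loss or gain of signal counts.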 The following applies: primary human HUVEC with PBMC. The gist of the method:
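Co-culture of human umbilical vein endothelial cells and PBMC, read 24 h after dosing. Total protein by 0.1% SRB staining after 10% TCA fixation, absorbance at 560 nm; bidirectional fit against DMSO.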

Read-out in test [5]: Interleukin-1 alpha (IL1a), IL1A (gene 3552)
As to the kind of experiment: BSK_LPS_IL1a: BioMAP Diversity Plus: LPS Assay for Interleukin-1 alpha (IL1a) Biomarker Activity (AID 2283080). The settings on record: primary human HUVEC with PBMC; actives raise or lower the signal. Summed up:
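Human umbilical vein endothelial cells co-cultured with PBMC and stimulated with LPS; IL-1a measured by ELISA 24 h after dosing. Bidirectional fitting against DMSO; cytotoxicity checked by SRB staining in parallel cultures.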

Read-out in test [6]: Monocyte Chemoattractant Protein-1 (MCP1), CCL2 (gene 6347)
As to the kind of experiment: BSK_LPS_MCP1: BioMAP Diversity Plus: LPS Assay for Monocyte Chemoattractant Protein-1 (MCP1) Biomarker Activity (AID 2283081).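 On AC50: secreted MCP-1 protein quantified by ELISA in culture supernatant.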 The following applies: primary human HUVEC with PBMC; actives raise or lower the signal. Summed up: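 Human umbilical vein endothelial cells co-cultured with PBMC, LPS-stimulated; secreted MCP-1 measured by ELISA 24 h after compound addition. Bidirectional curve fitting against DMSO baseline; SRB total-protein staining in parallel cultures for cytotoxicity.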

Test [7] is described as follows: BSK_LPS_PGE2: BioMAP Diversity Plus: LPS Assay for Prostaglandin E2 (PGE2) Biomarker Activity (AID 2283082).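 On AC50: secreted prostaglandin E2 measured by ELISA in LPS-stimulated co-culture.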 The following applies: primary human HUVEC with PBMC; actives raise or lower the signal. Summed up:
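ELISA read-out of PGE2 from human umbilical vein endothelial cells co-cultured with peripheral blood mononuclear cells under LPS, 24 h post-dose. Gain or loss of signal scored relative to DMSO baseline.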

Read-out in test [8]: Macrophage colony-stimulating factor (MCSF), CSF1 (gene 1435)
The experiment in a line: BSK_LPS_MCSF: BioMAP Diversity Plus: LPS Assay for Macrophage colony-stimulating factor (MCSF) Biomarker Activity (AID 2283083). The following applies: primary human HUVEC with PBMC; actives raise or lower the signal. Summed up: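 HUVEC–PBMC co-culture, M-CSF measured by ELISA 24 h after chemical dosing. Fitted in both directions relative to DMSO as negative control; overt cytotoxicity assessed by SRB total-protein staining in parallel cultures.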

Read-out in test [9]: Tissue Factor, F3 (gene 2152)
As to the kind of experiment: BSK_LPS_TissueFactor: BioMAP Diversity Plus: LPS Assay for Tissue Factor Biomarker Activity (AID 2283084). The following applies: primary human HUVEC with PBMC; actives raise or lower the signal. The gist of the method:
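Human umbilical vein endothelial cells co-cultured with PBMC were dosed with compound. Cell-surface CD142 was measured by ELISA 24 h later. Activity was fitted bidirectionally against DMSO, with SRB total-protein staining in parallel cultures for cytotoxicity.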

Read-out in test [10]: Tumor necrosis factor (Homo sapiens) (UniProt P01375)
The experiment in a line: BSK_LPS_TNFa: BioMAP Diversity Plus: LPS Assay for Tumour Necrosis Factor alpha (TNFa) Biomarker Activity (AID 2283085).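 On AC50: TNFa protein level quantified by ELISA in the co-culture.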 The settings on record: primary human HUVEC with PBMC; actives raise or lower the signal. The gist of the method:
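HUVEC/PBMC co-culture, LPS-stimulated; 24 h post-dose; TNFa by ELISA; gain or loss of signal fitted bidirectionally vs DMSO baseline.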

Read-out in test [11]: Vascular cell adhesion molecule 1 (VCAM1), VCAM1 (gene 7412)
As to the kind of experiment: BSK_LPS_VCAM1: BioMAP Diversity Plus: LPS Assay for Vascular cell adhesion molecule 1 (VCAM1) Biomarker Activity (AID 2283086). The following applies: primary human HUVEC with PBMC; actives raise or lower the signal. Summed up:
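ELISA read-out of VCAM-1 at 24 h post-dosing in an LPS-driven HUVEC/PBMC primary human co-culture; gain or loss of signal fitted bidirectionally against DMSO baseline. Cytotoxicity tracked in parallel cultures by SRB total-protein staining.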

Read-out in another test: CD38, CD38 (gene 952)
As to the kind of experiment: BSK_SAg_CD38: BioMAP Diversity Plus: SAg Assay for CD38 Biomarker Activity (AID 2283087). The settings on record: primary human HUVEC with PBMC; actives raise or lower the signal. The gist of the method: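 Measures CD38 on a human endothelial/PBMC co-culture driven by SEB and TSST-1, 24 h after compound exposure, using ELISA with fluorescence detection; DMSO defines baseline for bidirectional curve fitting.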

Read-out in test [12]: CD40, CD40 (gene 958)
The experiment in a line: BSK_SAg_CD40: BioMAP Diversity Plus: SAg Assay for CD40 Biomarker Activity (AID 2283088). The following applies: primary human HUVEC with PBMC; actives raise or lower the signal. Summed up: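 HUVEC plus PBMC co-culture, superantigen-activated, with CD40 read by ELISA 24 h after dosing. Curves fitted in both directions against DMSO. Overt cytotoxicity checked by parallel SRB total-protein staining.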

Read-out in another test: CD69, CD69 (gene 969)
As to the kind of experiment: BSK_SAg_CD69: BioMAP Diversity Plus: SAg Assay for CD69 Biomarker Activity (AID 2283089).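 On AC50: cell surface CD69 protein quantified by ELISA with fluorescence detection.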 The following applies: primary human HUVEC with PBMC; actives raise or lower the signal. The gist of the method: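 Values derive from bidirectional fitting relative to DMSO vehicle. Cells: umbilical vein endothelium plus peripheral blood mononuclear cells, treated 24 h before fluorescent ELISA for CD69.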

Read-out in test [13]: Monocyte Chemoattractant Protein-1 (MCP1), CCL2 (gene 6347)
The experiment in a line: BSK_SAg_MCP1: BioMAP Diversity Plus: SAg Assay for Monocyte Chemoattractant Protein-1 (MCP1) Biomarker Activity (AID 2283090). The settings on record: primary human HUVEC with PBMC; actives raise or lower the signal. Summed up:
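Values derive from bidirectional fitting of ELISA-measured MCP1 against DMSO controls. Readings were taken 24 h after dosing human vascular endothelial cells co-cultured with peripheral blood mononuclear cells under superantigen stimulation.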

Read-out in test [14]: E-selectin (Homo sapiens) (UniProt P16581)
As to the kind of experiment: BSK_SAg_Eselectin: BioMAP Diversity Plus: SAg Assay for Eselectin Biomarker Activity (AID 2283091). The following applies: primary human HUVEC with PBMC; actives raise or lower the signal. Summed up:
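Human umbilical vein endothelial cells co-cultured with peripheral blood mononuclear cells, SAg system. E-selectin is measured by ELISA 24 h after dosing and fitted bidirectionally against DMSO. Cytotoxicity is checked by SRB staining of parallel cultures.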

Read-out in test [15]: Monokine induced gamma interferon (MIG), CXCL9 (gene 4283)
The experiment in a line: BSK_SAg_MIG: BioMAP Diversity Plus: SAg Assay for Monokine induced gamma interferon (MIG) Biomarker Activity (AID 2283092). The settings on record: primary human HUVEC with PBMC; actives raise or lower the signal. The gist of the method: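 Values reflect bidirectional fitting of ELISA-measured MIG against DMSO vehicle, taken 24 h after dosing of a co-culture of human umbilical vein endothelial cells and peripheral blood mononuclear cells.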

Read-out in test [16]: Interleukin-8 (IL8), CXCL8 (gene 3576)
The experiment in a line: BSK_SAg_IL8: BioMAP Diversity Plus: SAg Assay for Interleukin-8 (IL8) Biomarker Activity (AID 2283094). The following applies: primary human HUVEC with PBMC; actives raise or lower the signal. Summed up:
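HUVEC/PBMC co-culture, 24 h post-dose; IL-8 by ELISA. Gain or loss of signal fitted bidirectionally vs DMSO baseline.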

Test [17] is described as follows: BSK_SAg_PBMCCytotoxicity: PBMC Cytotoxicity Assessment in the BioMAP Diversity Plus: SAg Assay (AID 2283093).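 Further: PBMC superantigen activated with SEB plus TSST-1 one hour after compound addition; PBMC viability measured as Alamar Blue reduction fluorescence at 546/580 nm; fitted both ways against DMSO so a hit may be loss or gain of signal.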 The settings on record: primary human HUVEC with PBMC. Summed up:
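Alamar Blue reduction (6 h, 546/580 nm) reports PBMC cytotoxicity after 90 h superantigen activation (SEB, TSST-1; 20 ng/mL final each) with 1 h compound pre-treatment. Gain or loss of signal fitted versus DMSO.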

Activity calls are given as the source filed them. How the source made its calls: active means hit-call score of the fitted dose curve at least 0.9, where 1 is the maximum; inactive means score below 0.9.

As usually defined, the AC50 is the concentration at which the activity in the assay is half-maximal.

Chain of Tumor necrosis factor (Homo sapiens) (P01375 whole entry, looked up): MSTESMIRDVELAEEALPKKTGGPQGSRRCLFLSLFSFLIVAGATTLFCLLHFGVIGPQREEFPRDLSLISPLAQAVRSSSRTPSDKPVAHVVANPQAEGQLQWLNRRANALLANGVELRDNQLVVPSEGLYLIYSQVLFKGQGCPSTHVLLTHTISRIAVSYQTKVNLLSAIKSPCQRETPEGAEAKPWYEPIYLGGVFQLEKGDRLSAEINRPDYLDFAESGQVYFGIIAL
Chain of E-selectin (Homo sapiens) (P16581 whole entry, looked up): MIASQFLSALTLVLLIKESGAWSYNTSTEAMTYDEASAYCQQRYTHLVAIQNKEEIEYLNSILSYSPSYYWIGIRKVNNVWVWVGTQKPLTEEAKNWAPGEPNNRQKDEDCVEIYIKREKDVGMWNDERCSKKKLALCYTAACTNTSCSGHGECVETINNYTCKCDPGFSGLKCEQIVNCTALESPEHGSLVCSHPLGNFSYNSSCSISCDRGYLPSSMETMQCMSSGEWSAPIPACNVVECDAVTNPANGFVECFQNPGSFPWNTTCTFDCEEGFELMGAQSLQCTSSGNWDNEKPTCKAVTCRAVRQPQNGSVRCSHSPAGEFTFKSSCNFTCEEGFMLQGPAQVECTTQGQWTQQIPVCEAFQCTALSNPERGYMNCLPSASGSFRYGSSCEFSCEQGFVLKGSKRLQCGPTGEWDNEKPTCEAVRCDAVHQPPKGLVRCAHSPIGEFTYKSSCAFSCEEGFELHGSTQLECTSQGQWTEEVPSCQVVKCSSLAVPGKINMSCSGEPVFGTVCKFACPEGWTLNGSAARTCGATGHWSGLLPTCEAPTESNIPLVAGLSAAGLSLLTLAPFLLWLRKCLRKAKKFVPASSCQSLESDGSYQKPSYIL

For the compound `O=[Si]=O`, the outcome was “inactive” in [1]; “inactive” in the test with CD40, CD40 (gene 958) [2]; “inactive” in test [3]; “inactive” in test [4]; “inactive” in test [5]; “inactive” in [6]. Moreover, the outcome in test [7] is “inactive”; in test [8], “inactive”; in test [9], “inactive”; in [10], “inactive”; in test [11] it was “inactive”; in the test with CD38, CD38 (gene 952) it was “inactive”. In addition, the outcome in the test with CD40, CD40 (gene 958) [12] is “inactive”; with CD69, CD69 (gene 969) it was “inactive”; in test [13] it was “inactive”; in [14], “inactive”; in [15], “inactive”; in test [16], “inactive”.
Regarding `C#CC(O)C(CC)CCCC` (configuration not stated), the outcome in test [1] is “inactive”; in the test with CD40, CD40 (gene 958) [2] it was “inactive”; in test [3] it was “inactive”; in test [4] it was “inactive”; in [5] it was “inactive”; in test [6] it was “inactive”. The outcome is “inactive” in test [7]; “inactive” in test [8]; “inactive” in [10]; “inactive” in [11]; “inactive” in the test with CD38, CD38 (gene 952); “inactive” in the test with CD40, CD40 (gene 958) [12]. In addition, the outcome in the test with CD69, CD69 (gene 969) was “inactive”; in test [13], “inactive”; in test [14], “inactive”; in [15], “inactive”; in test [16], “inactive”.
For the compound `CCCCC(CC)COP(=O)(OCC(CC)CCCC)OCC(CC)CCCC` (configuration not stated), the outcome in [1] is “inactive”; with CD40, CD40 (gene 958) [2], “inactive”; in [3], “inactive”; in [4], “inactive”; in test [5], “inactive”; in test [6], “inactive”. Besides, the outcome in test [7] was “inactive”; in test [8], “inactive”; in [11], “inactive”; with CD38, CD38 (gene 952) it was “inactive”; with CD40, CD40 (gene 958) [12], “inactive”; with CD69, CD69 (gene 969), “inactive”. Further, the result in test [13], in [14], in test [15] and in test [16] was inactive. Further, in [10], the concentration at half-maximal activity (AC50) was 5460 nM (active).
As for `OCC(CO)n1cnc(-c2ccc(F)cc2)c1-c1ccnc(Oc2ccccc2)n1`, the outcome is “inactive” in test [1]; “inactive” with CD40, CD40 (gene 958) [2]; “inactive” in test [4]; “inactive” in [11]; “inactive” in the test with CD38, CD38 (gene 952); “inactive” in the test with CD40, CD40 (gene 958) [12]. Moreover, the outcome in test [14] and in test [15] was inactive. The AC50 in test [3] is 1090 nM (active); in [5] it was 148 nM (active); in [6], 510 nM (active); in [7], 356 nM (active); in test [8], 1720 nM (active); in test [10], 416 nM (active). The AC50 is 3970 nM (active) with CD69, CD69 (gene 969); 2020 nM (active) in test [13]; 2470 nM (active) in [17]; 240 nM (active) in [16].
On to `c1ccc2occc2c1`, for which the outcome is “inactive” in test [1]; “inactive” in the test with CD40, CD40 (gene 958) [2]; “inactive” in test [3]; “inactive” in test [4]; “inactive” in test [5]; “inactive” in test [6]. Moreover, the outcome in test [7] was “inactive”; in test [8] it was “inactive”; in test [10], “inactive”; in test [11] it was “inactive”; with CD38, CD38 (gene 952), “inactive”; in the test with CD40, CD40 (gene 958) [12] it was “inactive”. Moreover, the outcome with CD69, CD69 (gene 969) was “inactive”; in test [13], “inactive”; in test [14] it was “inactive”; in [15], “inactive”; in test [16] it was “inactive”.

(Values after PubChem BioAssay (EPA / NIEHS).)
